Data reported in the supplement of paper PMC8371130.
Structures can show the parent of a compound that is named as a salt.

Tested on: HL-1
Experiment: relative cell viability (CellTiter-Glo) vs DMSO control (% of DMSO control); higher = more viable cells
Procedure, shortened: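 HL-1 mouse atrial cardiomyocytes were plated in 384-well plates at 1000 cells per well together with compounds at 40, 200, 1000 or 5000 nM in 0.01% DMSO. One day later, cells went to a hypoxic workstation (1% O2) for 48 h, then were reoxygenated for 24 h in a normal incubator, or stayed in normoxia for the same time. Cell viability was read by CellTiter-Glo luminescence and normalised to vehicle-treated control cells.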

[1] = oxygen condition: hypoxia 48 h (1% O2) + reoxygenation 24 h, 40 nM
[2] = oxygen condition: hypoxia 48 h (1% O2) + reoxygenation 24 h, 200 nM
[3] = oxygen condition: hypoxia 48 h (1% O2) + reoxygenation 24 h, 1000 nM
[4] = oxygen condition: hypoxia 48 h (1% O2) + reoxygenation 24 h, 5000 nM
[5] = oxygen condition: normoxia 72 h, 40 nM
[6] = oxygen condition: normoxia 72 h, 200 nM
[7] = oxygen condition: normoxia 72 h, 1000 nM
[8] = oxygen condition: normoxia 72 h, 5000 nM

Compound | relative cell viability [1] | relative cell viability [2] | relative cell viability [3] | relative cell viability [4] | relative cell viability [5] | relative cell viability [6] | relative cell viability [7] | relative cell viability [8]
O=c1[nH]c(=O)n(C2CCCO2)cc1F (stereo unspecified) [Ftorafur] | 101 | 103 | 104 | 96.9 | 100 | 101 | 114 | 89.2
CCCCCCCN(CC)CCCC(O)c1ccc(NS(C)(=O)=O)cc1 (stereo unspecified) [Ibutilide fumarate] | 103 | 95.7 | 98.8 | 92.9 | 98.3 | 97.9 | 97.3 | 97.6
COC(=O)C1=C(C)NC(C)=C(C(=O)OC(C)C)C1c1cccc2nonc12 (stereo unspecified) [Isradipine] | 106 | 111 | 106 | 104 | 108 | 97.7 | 102 | 110
CCN(CC)CC#CCOC(=O)C(O)(c1ccccc1)C1CCCCC1 (stereo unspecified) [Oxybutynin] | 97.2 | 99.9 | 101 | 102 | 109 | 103 | 104 | 101
COCCOC(=O)C1=C(C)NC(C)=C(C(=O)OC(C)C)C1c1cccc([N+](=O)[O-])c1 (stereo unspecified) [Nimodipine] | 109 | 108 | 109 | 107 | 108 | 109 | 103 | 104
CN1C2=CC(=O)/C(=N\NC(N)=O)C=C2CC1S(=O)(=O)O (stereo unspecified) [Carbazochrome sodium sulfonate] | 99 | 97 | 101 | 112 | 95 | 102 | 89.9 | 108
CCN(CC)CCOc1ccc(C(=C(Cl)c2ccccc2)c2ccccc2)cc1 [Clomifene citrate] | 101 | 104 | 107 | 35.1 | 111 | 106 | 98.2 | 6.57
CC[C@H](C)[C@H](N)C1=N[C@H](C(=O)N[C@@H](CC(C)C)C(=O)N[C@H](CCC(=O)[O-])C(=O)N[C@H](C(=O)N[C@H]2CCCCNC(=O)[C@H](CC(N)=O)NC(=O)[C@@H](CC(=O)[O-])NC(=O)[C@H](Cc3cnc[nH]3)NC(=O)[C@@H](Cc3ccccc3)NC(=O)[C@H]([C@@H](C)CC)NC(=O)[C@@H](CCCN)NC2=O)[C@@H](C)CC)CS1.[Zn+2] [Bacitracin zinc] | 95.4 | 107 | 109 | 123 | 105 | 107 | 109 | 117
CCCc1nc2c(C)cc(-c3nc4ccccc4n3C)cc2n1Cc1ccc(-c2ccccc2C(=O)O)cc1 [Telmisartan] | 107 | 102 | 105 | 101 | 105 | 104 | 107 | 109
CC(=O)OCC(=O)NCCCOc1cccc(CN2CCCCC2)c1 [Roxatidine acetate HCl] | 105 | 104 | 99.8 | 114 | 110 | 102 | 107 | 108
NC12CC3CC(CC(C3)C1)C2 [Amantadine hydrochloride] | 107 | 110 | 93.3 | 32.7 | 102 | 101 | 101 | 84.9
NS(=O)(=O)c1cc2c(cc1Cl)NCNS2(=O)=O [Hydrochlorothiazide] | 103 | 106 | 110 | 106 | 110 | 107 | 107 | 115
CCCCc1oc2ccccc2c1C(=O)c1cc(I)c(OCCN(CC)CC)c(I)c1 [Amiodarone HCl] | 99.8 | 95.4 | 103 | 110 | 102 | 110 | 106 | 116
Cc1ccc(C)c(OCCCC(C)(C)C(=O)O)c1 [Gemfibrozil] | 98.5 | 104 | 101 | 103 | 102 | 113 | 106 | 106
c1cnc2cc3c(cc2n1)[C@@H]1CNC[C@H]3C1 [Varenicline tartrate] | 106 | 105 | 110 | 106 | 106 | 102 | 112 | 97.8
C=C1CC[C@H](O)C/C1=C/C=C1\CCC[C@]2(C)[C@@H]([C@H](C)CCCC(C)C)CC[C@@H]12 [Vitamin D3] | 104 | 89.6 | 54.7 | 109 | 94.8 | 70.8 | 66.2 | 116
C=CC(=O)N1CCC[C@@H](n2nc(-c3ccc(Oc4ccccc4)cc3)c3c(N)ncnc32)C1 | 98.9 | 96.6 | 101 | 102 | 101 | 90.2 | 90.5 | 102
C=CC[N+]1([C@H]2C[C@H]3[C@@H]4CC[C@H]5C[C@H](O)[C@@H](N6CCOCC6)C[C@]5(C)[C@H]4CC[C@]3(C)[C@H]2OC(C)=O)CCCC1 [Rocuronium bromide] | 104 | 105 | 116 | 110 | 104 | 104 | 104 | 107
O=C(O)C(=O)O.[NH-][C@@H]1CCCC[C@H]1[NH-].[Pt+2] [Oxaliplatin] | 99.8 | 102 | 109 | 114 | 97.4 | 107 | 105 | 122
CS(=O)(=O)CCNCc1ccc(-c2ccc3ncnc(Nc4ccc(OCc5cccc(F)c5)c(Cl)c4)c3c2)o1 [Lapatinib] | 101 | 97.4 | 99.7 | 104 | 93.2 | 96.8 | 94 | 102
COc1ccc(C2C(=O)c3ccccc3C2=O)cc1 [Anisindione] | 99.6 | 102 | 105 | 118 | 102 | 78.2 | 114 | 120

Compound | relative cell viability [1] | relative cell viability [2] | relative cell viability [3] | relative cell viability [4] | relative cell viability [5] | relative cell viability [6] | relative cell viability [7] | relative cell viability [8]
O=C(O)Cc1ccccc1Nc1c(Cl)cccc1Cl [Diclofenac] | 97.6 | 112 | 103 | 109 | 100 | 105 | 105 | 109
CCCCc1oc2ccc(NS(C)(=O)=O)cc2c1C(=O)c1ccc(OCCCN(CCCC)CCCC)cc1 [Dronedarone HCl] | 99.9 | 99.6 | 102 | 105 | 99.8 | 110 | 102 | 95
CN(C)C/C=C/C(=O)Nc1cc2c(Nc3ccc(F)c(Cl)c3)ncnc2cc1O[C@H]1CCOC1 [Afatinib] | 102 | 107 | 85.9 | 64.7 | 102 | 102 | 72.5 | 17.6
CCN(CC)CC(=O)Nc1c(C)cccc1C [Lidocaine] | 111 | 106 | 104 | 111 | 112 | 108 | 109 | 112
COC(=O)C1=C(C#N)NC(C)=C(C(=O)OC(C)C)C1c1cccc([N+](=O)[O-])c1 (stereo unspecified) [Nilvadipine] | 107 | 105 | 96.3 | 98.7 | 98.3 | 98.1 | 102 | 108
CN1[C@@H]2CC[C@H]1C[C@@H](OC(=O)c1c[nH]c3ccccc13)C2 [Tropisetron] | 99.6 | 103 | 100 | 104 | 98.7 | 101 | 104 | 66
CCCCOc1cc(C(=O)NCCN(CC)CC)c2ccccc2n1 [Dibucaine HCL] | 103 | 107 | 108 | 118 | 109 | 110 | 109 | 118
Cn1nnc2c(C(N)=O)ncn2c1=O [Methazolastone] | 102 | 106 | 111 | 106 | 114 | 106 | 107 | 112
Cc1ccccc1N1C(=O)c2cc(S(N)(=O)=O)c(Cl)cc2NC1C (stereo unspecified) [Metolazone] | 104 | 107 | 107 | 111 | 109 | 110 | 112 | 116
O=C(Nc1c(Cl)cncc1Cl)c1ccc(OC(F)F)c(OCC2CC2)c1 [Roflumilast] | 101 | 82.1 | 92.9 | 99 | 90.6 | 84.6 | 93.7 | 93.6
CC(C)(Oc1ccc(Cl)cc1)C(=O)O [Clofibric acid] | 106 | 105 | 108 | 115 | 104 | 106 | 104 | 109
Nc1cc(N2CCCCC2)nc(N)[n+]1[O-] [Minoxidil] | 108 | 106 | 118 | 113 | 114 | 109 | 112 | 111
NS(=O)(=O)c1cc2c(cc1Cl)NC(C(Cl)Cl)NS2(=O)=O (stereo unspecified) [Trichlormethiazide] | 109 | 109 | 118 | 119 | 107 | 115 | 112 | 114
O=C(Nc1ccccc1)OCC(CN1CCCCC1)OC(=O)Nc1ccccc1 (stereo unspecified) [Diperodon HCl] | 103 | 101 | 104 | 98.6 | 87.5 | 107 | 103 | 109
C=C1/C(=C\C=C2/CCC[C@]3(C)[C@@H]([C@H](C)CCCC(C)(C)O)CC[C@@H]23)C[C@@H](O)C[C@@H]1O [Calcitriol] | 90.8 | 91.2 | 92.9 | 91 | 94.5 | 92.6 | 93.6 | 89.9
CC(CCc1ccc(O)cc1)NCC(O)c1ccc(O)cc1 (stereo unspecified) [Ractopamine HCl] | 103 | 100 | 108 | 60.4 | 98.9 | 104 | 106 | 106
O=C1c2cccc3c2[C@H](CCC3)CN1[C@@H]1CN2CCC1CC2 [Palonosetron HCl] | 103 | 109 | 112 | 97 | 101 | 103 | 86.6 | 104
CCNC(=O)CCC/C=C\C[C@@H]1[C@@H](/C=C/[C@@H](O)CCc2ccccc2)[C@H](O)C[C@@H]1O [Bimatoprost] | 104 | 107 | 108 | 105 | 104 | 101 | 105 | 107
Cc1cccc(Nc2ccncc2S(=O)(=O)NC(=O)NC(C)C)c1 [Torsemide] | 103 | 102 | 107 | 106 | 106 | 112 | 112 | 105
N[C@@H]1CN(c2c(F)cc3c(=O)c(C(=O)O)cn([C@@H]4C[C@@H]4F)c3c2Cl)CC12CC2 [Sitafloxacin hydrate] | 101 | 98.6 | 104 | 108 | 103 | 95.3 | 99 | 108
COCCOC(=O)C1=C(C)NC(C)=C(C(=O)OC/C=C/c2ccccc2)C1c1cccc([N+](=O)[O-])c1 (stereo unspecified) [Cilnidipine] | 101 | 105 | 110 | 109 | 107 | 109 | 103 | 110
